Assay outcomes from PubChem BioAssay.
HT1080-NT tox: kills 2HG-producing HT-1080-NT fibrosarcoma cells; 360,000 tested, 1.6% active; Potency, µM (doses to about 46.1 µM), for the others: at the highest dose activity, negative = less viability, hits mostly cytotoxic; HT-1080-NT fibrosarcoma viability, CellTiter-Glo ATP luminescence, 48 h; AID 686970;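 also: NT is the 2HG producing partner of a matched IDH1 knockdown line; potency is read from the fitted curve at half-maximal effect; 0% = DMSO-treated cells and -100% = media-only wells without cells; nearly all actives have a fitted effect of over 55% in size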
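Viability by CellTiter-Glo luminescence after 48 h compound exposure at 37C of HT-1080-NT cells (750/well, RPMI, 5% FBS). % activity scaled between DMSO wells and medium-only wells, then curve-fitted and categorized by curve class.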
HT1080 IDH1KD tx: HT-1080 IDH1 knockdown cell toxicity (counter line); Potency, µM (highest dose often 46.1 µM), without a hit: at the top dose activity, negative = toxicity, most hits filed as cytotoxic; HT-1080 IDH1 knockdown viability, ATP luminescence, 48 h; 360,000 tested, 2% active;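 also: potency is read from the fitted curve at half-maximal effect; 0% = DMSO wells and -100% = cell-free medium wells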
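IDH1KD HT-1080 cells, 750/well, RPMI + 5% FBS; compound pinned after 2 h settling; 48 h, 37 °C; CellTiter-Glo luminescence; % activity normalised to DMSO and no-cell wells; curves fitted, classed by r2 and efficacy.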
KB-V1 MDR tox: kills drug-selected multidrug resistant KB-V1 cells. KB-V1 MDR cells viability, CellTiter-Glo, 72 h. Potency, µM (doses to about 46.1 µM), hits mostly cytotoxic. 400,000 tested, 3.4% active. AID 1347076; also: potency is read from the fitted curve at half-maximal effect; nearly all actives have a fitted effect of over 60% in size
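KB-V1 MDR subline cells in DMEM (phenol-red free, 10% FBS) exposed to compounds in qHTS concentration series for 72 h at 37 degrees C. Viability read by CellTiter-Glo luminescence; concentration-effect curves fitted after normalization and correction.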
IL1B secr inh: inhibitors of inflammasome signaling (IL-1 beta secretion); THP-1 LPS/ATP IL-1B secretion, AlphaLISA, 16 h; stronger effect = lower value; activity change, % at 57.5 µM; 360,000 tested, 4.7% active; AID 743279; in the data active = activity change below about -50%; inconclusive = mostly about -30% to -49%
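Secreted IL-1B measured by AlphaLISA bead assay after 16 h compound exposure of THP-1 cells; compounds (final up to 57.5 uM) added 1 h before LPS (250 ng/mL) and ATP (1.25 mM) stimulation; lower signal means less secretion.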
KB-3-1 cytotox: KB-3-1 parental cell cytotoxicity; AID 1347075; 400,000 tested, 1.4% active; Potency, µM (doses to about 46.1 µM), hits mostly cytotoxic; KB-3-1 viability, CellTiter-Glo ATP luminescence, 72 h; also: potency is read from the fitted curve at half-maximal effect; nearly all actives have a fitted effect of over 60% in size
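72 h, 37 °C compound treatment of KB-3-1 parental cells; CellTiter-Glo added, 10 min, luminescence read. Data corrected against DMSO-only plates and normalized before curve fitting.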
* = called active by the depositor. An excerpt weighted towards active compounds, which were near 8.8% of everything screened. Unless noted, calls follow the shape of the dose curve; as a rule, active = well fitted curve in the direction sought with a large enough effect; inconclusive = small, poorly fitted or top-dose-only effect, or another doubt; inactive = no such curve, though single readings can be large; an effect the other way counts as inactive or inconclusive. Unless noted, % is scaled to controls: 0 for no effect and ±100 for the full control effect.

Screening CCCn1c(NCc2ccccc2NS(=O)(=O)c2ccc(C)cc2)nc2ccccc21 returned HT1080-NT tox inconclusive, HT1080 IDH1KD tx inconclusive, KB-V1 MDR tox 16µM*, IL1B secr inh 11 and KB-3-1 cytotox inconclusive.
CCc1cccc(C)c1NC(=O)CN(C)Cc1ccccc1F was read as HT1080-NT tox 0%, HT1080 IDH1KD tx -5%, KB-V1 MDR tox 21µM*, IL1B secr inh 0 and KB-3-1 cytotox inconclusive.
Screening O=[N+]([O-])c1cnc(Nc2ccccc2)nc1Nc1ccccc1 returned HT1080-NT tox -7%, HT1080 IDH1KD tx 0%, KB-V1 MDR tox inactive, IL1B secr inh 0 and KB-3-1 cytotox inactive.
`CC(=O)Nc1ccc(-c2ccnc3c2CC(C(=O)NCCc2ccccc2)O3)cc1` (stereo not drawn) gave HT1080-NT tox -15%, HT1080 IDH1KD tx 0%, KB-V1 MDR tox inactive, IL1B secr inh 53 and KB-3-1 cytotox inactive.
Screening O=C(CNc1cccc([N+](=O)[O-])c1)N/N=C/c1ccc([N+](=O)[O-])o1 returned HT1080-NT tox inconclusive, HT1080 IDH1KD tx inconclusive, KB-V1 MDR tox inconclusive, IL1B secr inh -67* and KB-3-1 cytotox inconclusive.
For CCCc1nc2oc3c(NCCN4CCOCC4)ncnc3c2c2c1CCCC2 the results were HT1080-NT tox -2%, HT1080 IDH1KD tx -9%, KB-V1 MDR tox 1.8µM*, IL1B secr inh -18 and KB-3-1 cytotox inactive.
For Cc1c(C(=O)NCc2ccc(C(C)C)cc2)sc(=O)n1Cc1cccc(F)c1 the results were HT1080-NT tox -18%, HT1080 IDH1KD tx inconclusive, KB-V1 MDR tox inactive, IL1B secr inh -3 and KB-3-1 cytotox inactive.
`COc1ccc(NS(=O)(=O)c2ccc(NC(=O)c3ccc(CN4CCOCC4)cc3)cc2)cc1` gave HT1080-NT tox -32%, HT1080 IDH1KD tx inconclusive, KB-V1 MDR tox inactive, IL1B secr inh inconclusive and KB-3-1 cytotox inconclusive.
For CCOC(=O)c1cnc2c(ccc3ccccc32)c1Nc1ccc(Cl)cc1 the results were KB-V1 MDR tox inactive and KB-3-1 cytotox inactive.
For CC1CC(C)CN(C(=O)CCC(=O)Nc2nnc(C3CCCCC3)s2)C1 (stereo not drawn) the results were HT1080-NT tox inconclusive, HT1080 IDH1KD tx 9%, KB-V1 MDR tox inactive, IL1B secr inh 9 and KB-3-1 cytotox inactive.
CC(Oc1ccccc1F)C(=O)Nc1ccc2ccccc2c1 (stereo not drawn) was read as HT1080-NT tox -26%, HT1080 IDH1KD tx inconclusive, KB-V1 MDR tox inconclusive, IL1B secr inh 15 and KB-3-1 cytotox 12µM*.
CC1(C(=O)NCc2cccs2)Cc2c(-c3ccc4c(c3)OCO4)ccnc2O1 (stereo not drawn) was read as HT1080-NT tox inconclusive, HT1080 IDH1KD tx inconclusive, KB-V1 MDR tox inconclusive, IL1B secr inh 40 and KB-3-1 cytotox 5.2µM*.
`CCOc1ccc(NC(=O)C(=O)NCC(c2cccnc2)N2CCc3ccccc32)cc1` (stereo not drawn) gave KB-V1 MDR tox 18µM* and KB-3-1 cytotox inconclusive.
`N#C/C(=N\Nc1ccccc1Cl)C(=O)c1ccccc1` gave HT1080-NT tox inconclusive, HT1080 IDH1KD tx inconclusive, KB-V1 MDR tox inconclusive, IL1B secr inh -13 and KB-3-1 cytotox 15µM*.
CCOc1ccc(S(=O)(=O)N(C)c2ccc(OCC(=O)Nc3nc4ccccc4s3)cc2)cc1 was read as HT1080-NT tox -11%, HT1080 IDH1KD tx 6.5µM*, KB-V1 MDR tox inconclusive, IL1B secr inh 8 and KB-3-1 cytotox inconclusive.
`O=C(COc1ccc(/C=N/NC(=O)C(=O)N2CCCCCC2)cc1)Nc1ccccc1Cl` gave HT1080-NT tox 3%, HT1080 IDH1KD tx -1%, KB-V1 MDR tox 18µM*, IL1B secr inh -6 and KB-3-1 cytotox inactive.
For O=C(NC12CC3CC(CC(C3)C1)C2)c1ccc(N2CCNCC2)c([N+](=O)[O-])c1 the results were HT1080-NT tox -31%, HT1080 IDH1KD tx inconclusive, KB-V1 MDR tox 23µM*, IL1B secr inh inconclusive and KB-3-1 cytotox 18µM*.
CCc1ccc(-c2nc(CS(=O)CC(=O)NCCN3CCCCCC3)c(C)o2)cc1 (stereo not drawn) was read as HT1080-NT tox inconclusive, HT1080 IDH1KD tx inconclusive, KB-V1 MDR tox inactive, IL1B secr inh -56* and KB-3-1 cytotox inconclusive.
For CCc1c(C)nc2ncnn2c1N1CCCC(C(=O)NCCc2ccc(OC)cc2)C1 (stereo not drawn) the results were HT1080-NT tox 5%, HT1080 IDH1KD tx inconclusive, KB-V1 MDR tox 15µM*, IL1B secr inh -2 and KB-3-1 cytotox inconclusive.
`Cc1cccc(Nc2nc(-c3cccs3)cs2)n1` gave HT1080-NT tox -18%, HT1080 IDH1KD tx -28%, KB-V1 MDR tox inactive, IL1B secr inh -15 and KB-3-1 cytotox inactive.
`Cc1ccc(CNC(=O)CCc2cn(C)c3ccccc23)cc1` gave HT1080-NT tox 16%, HT1080 IDH1KD tx 10%, KB-V1 MDR tox inactive, IL1B secr inh 0 and KB-3-1 cytotox inactive.
For COc1cc(-c2coc3c(C(=O)NCc4ccc(C(F)(F)F)cc4)cccc23)ccc1O the results were HT1080-NT tox inconclusive, HT1080 IDH1KD tx 26µM*, KB-V1 MDR tox inconclusive, IL1B secr inh inconclusive and KB-3-1 cytotox inconclusive.
Cn1nnnc1Sc1ncnc2scc(-c3cccc4c3sc3ccccc34)c12 was read as KB-V1 MDR tox inconclusive and KB-3-1 cytotox 21µM*.
`Cc1cc(N2CCN(c3ccccc3)CC2)n2ncnc2n1` gave HT1080-NT tox 1%, HT1080 IDH1KD tx -3%, KB-V1 MDR tox inconclusive, IL1B secr inh 1 and KB-3-1 cytotox inactive.
Screening OC(c1cccc(Cl)c1)c1nc(/C=C/c2ccc(C(F)(F)F)cc2)cs1 (stereo not drawn) returned HT1080-NT tox inconclusive, HT1080 IDH1KD tx inconclusive, KB-V1 MDR tox inactive, IL1B secr inh 0 and KB-3-1 cytotox inactive.
For O=C1OC(c2ccc(F)cc2)CC1CN1CCOCC1 (stereo not drawn) the results were HT1080-NT tox inconclusive, HT1080 IDH1KD tx 16µM*, KB-V1 MDR tox inactive, IL1B secr inh -11 and KB-3-1 cytotox inactive.
Screening COc1cc2sc3ccc(C#CC4(O)CCCCC4)cc3c(=O)c2cc1OC returned HT1080-NT tox -23%, HT1080 IDH1KD tx inconclusive, KB-V1 MDR tox inactive, IL1B secr inh 0 and KB-3-1 cytotox inactive.
